The panel holds about 79,000 compounds, 15% with a hit somewhere; the sample as a whole holds those more often. Calls of active or inactive are those of the source. Rule as the data show it: active = growth inhibition above about 70%; inactive = the rest.
Assays:
[1] = NCI Yeast Anticancer Drug Screen. Data for the rad50 strain (AID 155);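 also: 0% = growth of vehicle-only cultures of the same strain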; settings: S. cerevisiae rad50 strain growth inhibition; at 50.0 µM; active compounds read high
Method in brief: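 Readout: growth inhibition relative to vehicle-treated cultures. Compound exposure was carried out in a genetically defined yeast strain deficient in DNA damage repair.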

[2] = NCI Yeast Anticancer Drug Screen. Data for the mec2-1 strain (AID 157); settings: S. cerevisiae mec2-1 strain, at 50.0 µM, active compounds read high
Method in brief: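 Growth inhibition is read against vehicle-treated controls after compound exposure of the mec2-1 yeast strain, which is defective in DNA damage repair or cell cycle control.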

[3] = NCI Yeast Anticancer Drug Screen. Data for the sgs1 mgt1 strain (AID 161);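 also: 0% = growth of cultures given vehicle only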; settings: S. cerevisiae sgs1 mgt1 strain, at 50.0 µM, active compounds read high
Method in brief: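 Compounds are added to genetically altered yeast, and growth is compared with cultures given vehicle alone to give percent inhibition.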

[4] = NCI Yeast Anticancer Drug Screen. Data for the cln2 rad14 strain (AID 165);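 also: 0% = growth equal to vehicle treated cultures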; settings: S. cerevisiae cln2 rad14 strain, at 50.0 µM, active compounds read high
Method in brief: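 Growth inhibition, relative to vehicle-treated controls, is the read-out. The test organism is a yeast strain with defined genetic alterations, cln2 rad14.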

[5] = NCI Yeast Anticancer Drug Screen. Data for the bub3 strain (AID 167); settings: S. cerevisiae bub3 mutant strain, at 50.0 µM, active compounds read high
Method in brief: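 Readout: yeast growth inhibition, expressed relative to vehicle-only wells. The test organism is a mutant strain from a panel with lesions in DNA repair or checkpoint genes.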

[6] = NCI Yeast Anticancer Drug Screen. Data for the mlh1 rad18 strain (AID 175); settings: S. cerevisiae mlh1 rad18 strain growth inhibition; at 50.0 µM; active compounds read high
Method in brief: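 Cells of a genetically altered yeast strain, deficient in DNA damage repair, were treated with compound. Their growth was then compared with that of vehicle-treated cultures to give inhibition.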

Measured: growth inhibition

CC(C)(C)N=C(N)NC#N
inactive: [1] 9.6% | [2] 9.25% | [3] -9.85% | [4] 17.1% | [5] -4.5% | [6] -33.3%

C[n+]1ccccc1/C=C/c1cccc([N+](=O)[O-])c1
inactive: [1] -17.6% | [2] -2.7% | [3] -1.3% | [4] -28.8% | [5] 7.8% | [6] 1.9%

CC(=O)c1cccc(NC(=O)OCC2CC3C=CC2C3)c1 (stereo unspecified)
inactive: [1] 25.4% | [2] 27.1% | [3] 45.9% | [4] 4% | [5] 52.8% | [6] 52.3%

Cc1ccc(NC(=S)N2CCCCC2)cc1C
inactive: [1] -1.9% | [2] 13.2% | [3] 19.3% | [4] -19.2% | [5] 25.4% | [6] 15.4%

Cc1ccc(C(C)C)cc1[N+](=O)[O-]
inactive: [1] 9.9% | [2] -3.55% | [3] -17.7% | [4] -41% | [5] -13.6% | [6] -21.3%

COc1ccccc1NCS(=O)(=O)O
inactive: [1] -7.2% | [2] -2.5% | [3] -5.95% | [4] -60.2% | [5] 11.2% | [6] -8.1%

O=C(Nc1nccs1)Nc1cc(F)ccc1F
inactive: [1] 5.7% | [2] 42.5% | [3] 21.5% | [4] -13.2% | [5] 36.6% | [6] 8.35%

O=C(c1ccc2c(c1)OCO2)C(O)c1ccc(Cl)cc1 (stereo unspecified)
inactive: [1] 2.85% | [2] 3.9% | [3] 1.85% | [4] -16.1% | [5] -4.75% | [6] 5%

CC1C(c2ccccc2)=NN(C)c2ccccc21 (stereo unspecified)
inactive: [1] 19.6% | [2] 0.6% | [3] 3.7% | [4] -28.1% | [5] 8.45% | [6] 21.8%

CCCCCCC(C)C(=O)Nc1ccccc1 (stereo unspecified)
inactive: [1] 16.7% | [2] -11.8% | [3] 10.7% | [4] 2.75% | [5] -2.95% | [6] -17.1%

Cc1cc(Cc2cc(C)c(O)c(CN(C)C)c2)cc(CN(C)C)c1O
inactive: [1] -1.8% | [2] -7.7% | [3] 1.35% | [4] -19.5% | [5] -6.1% | [6] -7.05%

Cn1cnc([N+](=O)[O-])c1Sc1n[nH]c(-c2ccc(Cl)cc2)n1
inactive: [1] -11.6% | [2] 1.7% | [3] -7.75% | [4] 21.4% | [5] 17.1% | [6] -6.05%

NC(=O)CNC(=O)[C@@H]1C[C@@H](OCCC(=O)O)CN1C(=O)OCc1ccccc1
inactive: [1] -32.2% | [2] -8.75% | [3] -24.5% | [4] 4.1% | [5] 14.5% | [6] 4.95%

COc1ccc(-n2c(C)c(COC(C)=O)c(COC(C)=O)c2C)cc1
inactive: [1] -5.4% | [2] -18.2% | [3] -0.55% | [4] -2.8% | [5] -7.55% | [6] -55.2%

O=S1c2ccccc2S(=O)c2ccccc21 (stereo unspecified)
inactive: [1] -0.2% | [2] -6.25% | [3] 1.4% | [4] -0.55% | [5] 0.95% | [6] 1.15%

c1ccc([P+](CCNCCNCC[P+](c2ccccc2)(c2ccccc2)c2ccccc2)(c2ccccc2)c2ccccc2)cc1
inactive: [1] 6.3% | [2] 9.25% | [3] -13.8% | [4] 5.65% | [5] -5.2% | [6] -0.6%

Cc1ccccc1/C=C/C(=O)O
inactive: [1] -0.4% | [2] -9.95% | [3] -0.45% | [4] -13.6% | [5] -24.4% | [6] -12.7%

O=C(CC1NCCS1)OCc1ccc(Br)cc1 (stereo unspecified)
inactive: [1] 26.5% | [2] 14.1% | [3] 9.8% | [4] 24.7% | [5] 16.9% | [6] 50%

O=COC(Cc1ccccc1)c1ccc2c(c1)OCO2 (stereo unspecified)
inactive: [1] 32.2% | [2] -5.2% | [3] 1.6% | [4] -7.2% | [5] 30.6% | [6] -3.05%

C=CCn1ccc(=O)nc1SCc1ccccc1
inactive: [1] 5.45% | [2] -4.8% | [3] 0.4% | [4] -33.5% | [5] 3.35% | [6] 0.05%

CCCC(=O)n1[nH]c(=O)n(C(C)(C)C)c1=O
inactive: [1] 2.3% | [2] -7.65% | [3] 14.8% | [4] 6.4% | [5] 7.5% | [6] -22.8%

N#CC(=C1c2ccccc2-c2ccccc21)c1ccccc1
inactive: [1] -14.2% | [2] 7.1% | [3] -2.35% | [4] -2.65% | [5] 2.75% | [6] -20.5%

CCOC(=O)C1=C(Nc2ccc(Cl)cc2Cl)OCC1=O
inactive: [1] -12.3% | [2] -5.85% | [3] -0.35% | [4] -13.9% | [5] -58.5% | [6] 10.2%

O=c1ccnc2c1ccc1[nH]cccc12
inactive: [1] 1.35% | [2] 6.25% | [3] -13.9% | [4] 1% | [5] 8.6% | [6] 13.3%

CC1(C)CC(=O)C=C(NCCCCCCCCNC2=CC(=O)CC(C)(C)C2)C1
inactive: [1] -0.25% | [2] 19.8% | [3] 5.7% | [4] 6.45% | [5] 5% | [6] 9.8%

CCOC(=O)C(C(=O)CC)C(=O)OCC
inactive: [1] 14.3% | [2] 11.3% | [3] 16.2% | [4] 7.65% | [5] 14.2% | [6] 13.4%

COC(=O)C1CC(=O)N(CCCl)C1 (stereo unspecified)
inactive: [1] -5.65% | [2] 5.6% | [3] -23.9% | [4] -18.1% | [5] 11.7% | [6] -10.8%

CCSc1cc(N)ncn1
inactive: [1] -39.6% | [2] -18.6% | [3] -11.5% | [4] -4.15% | [5] -14% | [6] -9.75%

O=C1OC(c2ccc(Cl)cc2)=N/C1=C\c1ccc(Cl)c(Cl)c1
inactive: [1] 35.7% | [2] 19.1% | [3] 59.4% | [4] 19.2% | [5] 38.5% | [6] 31.7%

C=C1C(=O)O[C@@H]2/C=C(\C)CC/C=C(/C)CC[C@@H]12
inactive: [1] 45.8% | [2] 52.2% | [3] 61.6% | [4] 32.8% | [5] 54.4% | [6] 58.1%

CCOC(=O)NC(Nc1ncccn1)(C(=O)OCC)C(F)(F)F (stereo unspecified)
inactive: [1] -28.9% | [2] -29.4% | [3] -77.3% | [4] -15.6% | [5] -39.8% | [6] -34.9%

COC(=O)C1=C(NC(=O)Nc2ccc(OC)cc2)OC(C)(C)C1c1ccc(Cl)cc1 (stereo unspecified)
inactive: [1] 25.9% | [2] 41.7% | [3] 30.4% | [4] 3.75% | [5] 24.1% | [6] 43.4%

N/N=C(\N)SCCCCCCS/C(N)=N/N
inactive: [1] -10.8% | [2] 2.15% | [3] 24% | [4] 41.5% | [5] 39.9% | [6] -5.2%

Nc1nnc2nc(C(C(=O)/C=C\c3cccc(O)c3)c3nc4nnc(N)n4[nH]c3=O)c(=O)[nH]n12
inactive: [1] 30.4% | [2] 15.1% | [3] 19.6% | [4] 1.65% | [5] -5.35% | [6] 19.7%

CC(=O)Oc1ccccc1OC(=S)N(C)C
inactive: [1] 11.2% | [2] -7.35% | [3] -5.5% | [4] -39.2% | [5] 15.8% | [6] -26.8%

CC(C)=C1C=C(C(C)(C)C)C(=O)C(C(C)(C)C)=C1
inactive: [1] 29.9% | [2] -5.9% | [3] -1.8% | [4] 17.4% | [5] 9.15% | [6] 28.4%

Nc1c(F)c(F)c(C(=O)O)c(F)c1F
inactive: [1] -16.1% | [2] -20.6% | [3] -10.4% | [4] -3.9% | [5] -4.8% | [6] -29.4%

CC1CCC(C(C)C)C(OC(=O)N/N=C/N(C)C)C1 (stereo unspecified)
inactive: [1] 1.65% | [2] 17.2% | [3] 4.4% | [4] 20% | [5] -0.95% | [6] 25.1%

O=C(CC(O)(C(F)(F)F)C(F)(F)F)c1ccc(Cl)c([N+](=O)[O-])c1
active: [1] 97.2% | [2] 99.2% | [3] 99.1% | [4] 96.6% | [5] 97.7% | [6] 98.8%

CCN(CCOC(=O)Nc1cccc(C(C)=O)c1)c1ccccc1
active: [1] 91.2% | [2] 96.5% | [3] 97.5% | [4] 76.2% | [5] 92.1% | [6] 88.2%

N#CC(CC(=O)c1ccccc1)c1ccccc1 (stereo unspecified)
inactive: [1] -10.3% | [2] 4.95% | [3] -18.9% | [4] -28.9% | [5] -14.3% | [6] -7.05%

Source: PubChem BioAssay (NCI)
